Results taken from PubChem BioAssay (NCATS).
Several values for one entry are separate records, joined by “and”; a condition that tells them apart may be missing. Identical values can stand only once. Records with an inconclusive call do not appear. Where a structure was tested more than once in an assay, its records may differ in their call. Activity calls are given as the source filed them. Unless noted, the call rests on the fitted dose curve; in most records, active means well fitted curve in the direction sought with a large enough effect; inconclusive means small, poorly fitted or top-dose-only effect, or another doubt; inactive means no such curve, though single readings can be large; an effect the other way counts as inactive or inconclusive.

Assays:
[1] = target: Cellular tumor antigen p53 (Homo sapiens) (UniProt P04637); test: Primary qHTS for small molecule compounds that upregulate eGFP-tagged delta133p53alpha (in N-terminal) cells. (AID 2060322); conditions: NCI-H358 eGFP-delta133p53alpha fluorescence, 24 h; activation: hits give high values; further: nearly all actives have a fitted effect of over 75% in size; further: potency means the concentration at half of the fitted maximal effect;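 on activation: cells pre-induced with doxycycline then dosed without doxycycline; series mostly up to about 56 µM; 0% = DMSO vehicle and 100% = reference activator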
Sequence of Cellular tumor antigen p53 (Homo sapiens) (P04637 whole entry, looked up): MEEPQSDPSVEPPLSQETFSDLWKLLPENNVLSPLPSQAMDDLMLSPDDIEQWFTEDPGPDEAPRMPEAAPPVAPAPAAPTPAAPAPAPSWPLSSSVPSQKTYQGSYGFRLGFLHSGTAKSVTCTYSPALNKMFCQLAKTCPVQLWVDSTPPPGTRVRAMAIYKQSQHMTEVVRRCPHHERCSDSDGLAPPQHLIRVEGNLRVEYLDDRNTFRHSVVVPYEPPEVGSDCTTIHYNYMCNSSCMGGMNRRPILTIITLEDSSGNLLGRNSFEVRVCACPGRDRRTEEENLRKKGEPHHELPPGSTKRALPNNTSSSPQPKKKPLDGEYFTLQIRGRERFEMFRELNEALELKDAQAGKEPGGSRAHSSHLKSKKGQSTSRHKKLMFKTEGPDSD
In short: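 NCI-H358 cells pre-induced 24 h with 10 ng/ml doxycycline for eGFP-delta133p53alpha, plated dox-free and exposed 24 h at 37C to titrated compounds. Fixed, Hoechst-stained; gated GFP peak intensity by laser scanning cytometry, normalized to DMSO (0%) and 57.5 uM 5-azacytidine (100%).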

[2] = target: Aldehyde dehydrogenase, mitochondrial (Homo sapiens) (UniProt P05091); test: qHTS for Inhibitors of the Aldehyde Dehydrogenase Family (ALDH2) Primary screen (AID 2061308);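 further: plate controls were vehicle for no effect and reference inhibitor for full effect; nearly all actives have a fitted effect of over 55% in size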
[3] = target: Retinaldehyde dehydrogenase 3 (Homo sapiens) (UniProt P47895); test: qHTS for Inhibitors of the Aldehyde Dehydrogenase Family (ALDH1A3) Primary screen (AID 2061315);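 further: plate controls were DMSO vehicle for no effect and reference inhibitor for full effect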
[4] = BET inhibitor-based combinations targeting novel dependencies in MECOM-rearranged (r) AML: SET-2 cell line (AID 2202231); conditions: SET-2 AML cells viability, CellTiter-Glo luminescence, 48 h; viability: hits give low values, concentration not given here; further: nearly all actives have a fitted effect of over 35% in size; further: potency means the concentration at half of the fitted maximal effect;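 on viability: plate controls were DMSO treated cells for no effect and wells without cells for full effect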
In short: (§1)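 500 cells/well; 11-pt dose curve; 48 h, standard incubator; CellTiter-Glo luminescence after 15 min RT; DMSO/empty-well normalization; AUC plus Z-AUC (mean-centered within each line).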

[5] = BET inhibitor-based combinations targeting novel dependencies in MECOM-rearranged (r) AML: OCI-AML3 cell line (AID 2202232); conditions: Potency: OCI-AML3 viability; further: nearly all actives have a fitted effect of over 35% in size; further: potency means the concentration at half of the fitted maximal effect
In short: as §1

[6] = BET inhibitor-based combinations targeting novel dependencies in MECOM-rearranged (r) AML: MV-4-11 cell line (AID 2202233); further: nearly all actives have a fitted effect of over 45% in size; further: potency means the concentration at half of the fitted maximal effect
In short: (§2)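 Cells were plated at 500 per well and exposed to each drug across an 11-point dose range for 48 hr at standard incubator conditions. Viability was read by CellTiter-Glo luminescence, and activity was expressed as AUC and per-cell-line Z-transformed AUC.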

[7] = BET inhibitor-based combinations targeting novel dependencies in MECOM-rearranged (r) AML: HNT-34 cell line (AID 2202234); further: nearly all actives have a fitted effect of over 35% in size; further: potency means the concentration at half of the fitted maximal effect
In short: as §2

[8] = BET inhibitor-based combinations targeting novel dependencies in MECOM-rearranged (r) AML: UCSD-AML1 cell line (AID 2202235); further: nearly all actives have a fitted effect of over 40% in size; further: potency means the concentration at half of the fitted maximal effect
In short: as §2

[9] = BET inhibitor-based combinations targeting novel dependencies in MECOM-rearranged (r) AML: AML-191 cell line (AID 2202236; further: nearly all actives have a fitted effect of over 35% in size; further: potency means the concentration at half of the fitted maximal effect)
In short: as §1

[10] = BET inhibitor-based combinations targeting novel dependencies in MECOM-rearranged (r) AML: AML-194 cell line (AID 2202237; further: nearly all actives have a fitted effect of over 40% in size; further: potency means the concentration at half of the fitted maximal effect)
In short: as §1

[11] = target: Cellular tumor antigen p53 (Homo sapiens) (UniProt P04637); test: Primary qHTS for small molecule compounds that upregulate eGFP-tagged delta133p53alpha (in C-terminal) cells. (AID 2060324);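 further: 0% = DMSO wells and 100% = 57.5 µM 5-azacytidine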
In short: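 Concentration-response screen: compounds titrated onto pre-induced NCI-H358 D133p53a-eGFP cells, incubated one day, fixed with 3.5% PFA. Per-cell GFP peak intensity was gated, then normalized against intraplate controls.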

[12] = target: Aldehyde dehydrogenase, mitochondrial (Homo sapiens) (UniProt P05091); test: qHTS for Inhibitors of the Aldehyde Dehydrogenase Family (ALDH2) Validation screens (AID 2061302; active means well fitted inhibition curve with a large enough effect; title and protocol of this record describe different tests;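 further: plate controls were DMSO vehicle for no effect and maximal DPI positive control response for full effect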)
[13] = target: Retinaldehyde dehydrogenase 3 (Homo sapiens) (UniProt P47895); test: qHTS for Inhibitors of the Aldehyde Dehydrogenase Family (ALDH1A3) Validation screen (AID 2061312); further: on the % scale 0 is the no-effect control and ±100 the full control effect; nearly all actives have a fitted effect of over 45% in size

O=C(Nc1cc(C(F)(F)F)cc(C(F)(F)F)c1)c1cc(Cl)ccc1O
inactive: activation [1] 2.31% | Potency [2] | Potency [3]
active: Potency [1] 3.01 µM | Potency [4] 2.35 µM | Potency [5] 2.09 µM | Potency [6] 1.86 µM | Potency [7] 2.35 µM | Potency [8] 1.66 µM | Potency [9] 1.18 µM | Potency [10] 2.63 µM

Oc1ccc(-c2nc(-c3ccc(F)cc3)c(-c3ccncc3)[nH]2)cc1
inactive: activation [1] 9.98% and -12.3% | Potency [11] | Potency [12] | Potency [13]
active: Potency [1] 38.5 µM | Potency [6] 18.6 µM

CN1CCc2c(c3ccccc3n2Cc2ccc(C(=O)NO)cc2)C1
inactive: activation [1] 77.5% | Potency [2] | Potency [3]
active: Potency [1] 34.3 µM | Potency [4] 20.9 µM | Potency [5] 20.9 µM | Potency [6] 20.9 µM | Potency [7] 9.34 µM | Potency [9] 20.9 µM | Potency [10] 23.5 µM

COc1cc2nc(N3CCCN(C)CC3)nc(NC3CCN(Cc4ccccc4)CC3)c2cc1OC
inactive: activation [1] -2.51% | Potency [12]
active: Potency [1] 30.6 µM | Potency [5] 8.33 µM | Potency [6] 6.61 µM | Potency [7] 7.42 µM | Potency [8] 6.61 µM | Potency [9] 14.8 µM | Potency [10] 10.5 µM

CCc1cccc(CC)c1NC(=O)N1Cc2[nH]nc(NC(=O)c3ccc(N4CCN(C)CC4)cc3)c2C1
active: Potency [1] 12.2 µM | Potency [6] 1.32 µM | Potency [7] 0.742 µM | Potency [8] 14.8 µM | Potency [9] 5.25 µM | Potency [10] 9.34 µM
inactive: activation [1] 5.63% | Potency [2] | Potency [3]

CCNC(=O)Nc1ccc2ncc(Nc3ccc(C)cc3)nc2n1
active: Potency [1] 30.1 µM
inactive: activation [1] -1.61% | Potency [2] | Potency [3]

CN(C[C@@H]1COCCO1)S(=O)(=O)Nc1ccc2ccc3ncc(-c4cnn(C)c4)cc3c(=O)c2c1
active: Potency [1] 8.63 µM | Potency [6] 0.417 µM | Potency [7] 3.32 µM | Potency [8] 5.9 µM | Potency [9] 6.61 µM
inactive: activation [1] -1.43% | Potency [2] | Potency [13] | Potency [3]

CN(C)c1ccc(/C=C2\C(=O)Nc3ccccc32)cc1
inactive: activation [1] -19.4% | Potency [12] | Potency [13]
active: Potency [1] 43.2 µM

COc1cc(N2CCC(N(C)C)CC2)ccc1Nc1ncc(Cl)c(Nc2ccccc2P(C)(C)=O)n1
inactive: activation [1] -5.31% | Potency [2] | Potency [3]
active: Potency [1] 2.69 µM | Potency [4] 6.61 µM | Potency [5] 7.42 µM | Potency [6] 0.0934 µM | Potency [7] 2.63 µM | Potency [8] 2.63 µM | Potency [9] 9.34 µM | Potency [10] 7.42 µM

COCCOc1nc(-c2ccc(Cl)c(Cl)c2)n(-c2ccc(NC(=O)CCl)cc2)n1
inactive: activation [1] 36.6% | Potency [2] | Potency [13]
active: Potency [1] 15.1 µM | Potency [4] 1.86 µM | Potency [5] 2.09 µM | Potency [6] 5.25 µM | Potency [7] 0.662 µM | Potency [8] 1.32 µM | Potency [9] 1.05 µM | Potency [10] 0.934 µM

COc1cc2c(Nc3ccc(Br)cc3F)ncnc2cc1OCC1CCN(C)CC1
active: Potency [1] 21.3 µM | Potency [5] 23.5 µM | Potency [7] 2.63 µM | Potency [8] 14.8 µM | Potency [9] 20.9 µM
inactive: activation [1] 0.071% and -8.47% | Potency [2] | Potency [3]

CS(=O)(=O)c1cccc(CNc2nc(Nc3ccc4c(c3)CCC(=O)N4)ncc2C(F)(F)F)c1
active: Potency [1] 21.3 µM | Potency [5] 20.9 µM | Potency [6] 0.209 µM | Potency [7] 9.34 µM | Potency [8] 10.5 µM | Potency [9] 9.34 µM
inactive: activation [1] -20.3% and 55.5% | Potency [12] | Potency [2] | Potency [13] | Potency [3]

Nc1nc(NCCNc2ncc(-n3ccnc3)c(-c3ccc(Cl)cc3Cl)n2)ccc1[N+](=O)[O-]
inactive: activation [1] -14% | Potency [2] | Potency [3] | viability [4] 116% | Potency [5] | Potency [10]
active: Potency [1] 8.49 µM | Potency [6] 8.33 µM | Potency [7] 4.17 µM

CCCNC(=O)Nc1ccc(Oc2ncnc3cc(OC)c(OC)cc23)cc1Cl
inactive: activation [1] 17.1% | Potency [2] | Potency [3] | viability [4] 92.8% | Potency [5] | Potency [7] | Potency [8] | Potency [10]
active: Potency [1] 26.9 µM

NS(=O)(=O)NCCNc1nonc1C(=Nc1ccc(F)c(Br)c1)NO
active: Potency [1] 2.16 µM
inactive: activation [1] -6.33% and -3% | Potency [2] | Potency [3] | viability [4] 106% | Potency [5] | Potency [6] | Potency [7] | Potency [8] | Potency [9] | Potency [10]
